Hits are enriched below; roughly 6.4% of the tested compounds scored in any of these assays.
Gal4-VP16 FLuc – Gal4-VP16 reporter inhibition counter-screen | Drosophila S2 Gal4-VP16 UAS-luciferase, luminescence, 20 h | Potency, µM (top dose mostly 53.6 µM), inactives show top-dose activity, negative = inhibition, usual class: inhibitors | actives 3.5% (n = 310,000) | AID 2546;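 also: Gal4-VP16 expression switched on by copper sulfate through the metallothionein promoter; nearly all actives have a fitted effect of over 50% in size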
RORg inh – ROR gamma (mouse) transcription inhibition | P51450 | Drosophila S2 Gal4-RORgamma UAS-luciferase reporter, 20 h | Potency, µM (doses to about 53.6 µM), for inactives: top-dose activity change, negative = inhibition, usual class: inhibitors | actives 5.4% (n = 310,000); also: nearly all actives have a fitted effect of over 60% in size
Target sequence (P51450 whole entry, looked up, the tested form may be a part): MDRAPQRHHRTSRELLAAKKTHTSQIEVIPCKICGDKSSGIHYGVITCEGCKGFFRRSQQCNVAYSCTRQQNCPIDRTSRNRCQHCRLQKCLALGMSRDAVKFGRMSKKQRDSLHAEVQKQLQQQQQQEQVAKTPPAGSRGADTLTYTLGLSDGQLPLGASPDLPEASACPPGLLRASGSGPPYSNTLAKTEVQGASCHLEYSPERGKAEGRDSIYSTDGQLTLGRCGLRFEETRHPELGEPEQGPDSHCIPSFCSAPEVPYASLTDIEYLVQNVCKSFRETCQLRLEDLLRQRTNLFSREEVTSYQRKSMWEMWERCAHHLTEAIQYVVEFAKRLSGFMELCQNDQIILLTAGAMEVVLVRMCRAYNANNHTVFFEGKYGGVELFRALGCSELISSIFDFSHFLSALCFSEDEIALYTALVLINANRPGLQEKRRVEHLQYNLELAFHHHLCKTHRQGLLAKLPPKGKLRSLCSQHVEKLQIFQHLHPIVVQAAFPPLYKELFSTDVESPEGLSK
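ROR gamma transcriptional activity was tracked as Gal4-UAS luciferase output in stably transfected Drosophila Schneider cells, with compound added 1 hr before 700 uM copper sulfate induction and a 20 hr ambient-temperature incubation.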
Luc counter – Kinase-Glo luciferase inhibition (counter-screen); Potency, µM (doses to about 38.3 µM), inactives show top-dose activity change, negative = inhibition, usual class: inhibitors; actives 0.28% (n = 200,000); Kinase-Glo luciferase, ATP luminescence, 8 min; also: nearly all actives have a fitted effect of over 60% in size
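Light output from Kinase-Glo luciferase with luciferin and 10 uM ATP in 50 mM imidazole pH 7.2, KCl, MgCl2, Tween 20, BSA; compound pin-delivered, 8-min ambient incubation, then luminescence read.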
Starred values were filed as active, the others as inactive; ? = inconclusive; nt = no result given; [ ] = remark or other dose. Calls follow the shape of the dose curve; as a rule, active = well fitted curve in the direction sought with a large enough effect; inconclusive = small, poorly fitted or top-dose-only effect, or another doubt; inactive = no such curve, though single readings can be large; an effect the other way counts as inactive or inconclusive. % is scaled to controls: 0 for no effect and ±100 for the full control effect; potency is read from the fitted curve at half-maximal effect.

SMILES | Gal4-VP16 FLuc | RORg inh | Luc counter
CCOC(=O)Cn1c(=S)[nH]c2c(oc3ccc(Cl)cc32)c1=O | -0.3% | ? | 16.5%
COc1cccc2cc(C(=O)NCCN3CCOCC3)c(=O)oc12 | -1.4% | -3.0% | nt
O=C(NNc1nc(-c2ccccc2)cs1)c1ccc(F)cc1 | 11.2µM* | 2µM* | 1.8%
COc1ccc(NC(=O)C2CCC(=O)N2C(=O)OCc2ccccc2)cc1 (stereo not given) | -4.1% | -11.9% | nt
Cc1ccc(C)c(N(CC(=O)NC2CCCC2)S(=O)(=O)c2ccccc2)c1 | -18.8% | -10.0% | nt
O=S(=O)(CCN1CCOCC1)c1ccc(Oc2ccc(S(=O)(=O)CCN3CCOCC3)cc2)cc1 | 7.94µM* | ? | nt
Cn1c(=O)n(Cc2ccccc2)c2ccccc21 | 14.3% | -3.0% | 4.0%
O=C(CN1C(=O)NC2(CCSC2)C1=O)NCc1ccccc1 (stereo not given) | 2.3% | 1.4% | 2.9%
O=C(O)c1c(-c2nccc3ccccc23)[nH]c(-c2ccccc2)c1S(=O)(=O)O | nt | nt | -1.4%[7.66 µM]
CCCCC(=O)N(Cc1ccc(-c2ccccc2-c2nn[nH]n2)cc1)[C@H](C(=O)O)C(C)C | -4.8% | -0.8% | nt
COc1cc(/C=N/Nc2nc(N3CCCC3)nc(N3CCCC3)n2)ccc1OCc1ccccc1F | 2.6% | ? | nt
CCN(CC)c1cc(C(F)(F)F)nc(-c2ccccn2)n1 | 11.2µM* | 2.51µM* | 0.0%
C/C(CC(=O)N1CCN(C=O)CC1)=N\NC(=O)c1ccc([N+](=O)[O-])cc1 | ? | 8.91µM* | -5.5%
CO[C@H]1COC(=O)C/C=C\[C@H](C)[C@@H](OC)COC(=O)[C@H](Cc2ccccc2)NC(=O)C/C=C\[C@@H]1C | 0.4%[10 µM] | -8.6%[10 µM] | nt
Cc1ccc(N2CN(CCc3ccccc3)CNC2=S)cc1 | 12.6µM* | 5.01µM* | nt
COc1ccc2nc(Nc3sc4c(c3C(N)=O)CCCC4)sc2c1 | 3.55µM* | 1.41µM* | 0.2%
CC(C)COP(=O)(CNC(=O)CN1C(=O)c2ccccc2S1(=O)=O)OCC(C)C | -10.9% | -4.9% | 1.3%
COc1ccc(C(=O)C(CN2CCCC2)c2ccccc2)cc1 (stereo not given) | ? | ? | -2.1%
O=C(NN=C1c2ccccc2-c2ccccc21)c1ccccn1 | 4.47µM* | 3.16µM* | -2.4%
CC(NC(=O)COC(=O)c1cc(NS(=O)(=O)c2ccc(Cl)c([N+](=O)[O-])c2)ccc1O)C1CC2CCC1C2 (stereo not given) | 11.2µM* | ? | -2.3%
Cc1cccc2sc(NC(=O)C3c4ccccc4Oc4ccccc43)nc12 | -28.6% | 17.7% | -2.4%
COc1cccc(CNc2cc(C)ccn2)c1O | 0.5% | 19.6% | nt
C=CCn1c(C)cc(C(=O)COC(=O)CNC(=O)c2ccccc2)c1C | 3.9% | -11.0% | -1.8%
COc1ccc(NC(=O)c2cccc(S(=O)(=O)N3CCN(C)CC3)c2)c(OC)c1 | 3.1% | -0.3% | nt
C=CCn1c(O)c(C2=c3ccccc3=NC2=O)c2ccccc21 | 3.98µM* | 4.47µM* | nt
SMILES | Gal4-VP16 FLuc | RORg inh | Luc counter
CCC(C)[C@H](NC(=O)N1CC(=O)Nc2ccccc21)C(=O)N[C@@H](Cc1c[nH]c2ccccc12)C(=O)O (stereo not given in full) | -7.0% | -9.0% | nt
COC(=O)Cc1ccc(NC(=O)c2ccccc2Cl)cc1 | -5.6%[10 µM] | -18.3% | -0.1%
Oc1cccc(NC(=S)N=Nc2c(O)[nH]c3ccccc23)c1 | -3.0% | 15.1% | nt
COc1ccc(-c2cc(-c3n[nH]c(=S)n3-c3ccccc3OC)[nH]n2)cc1 | ? | ? | 0.6%
NS(=O)(=O)Nc1ccccc1Br | -4.9% | -6.6% | nt
CCOCCCNC(=S)Nc1ccc2nc(N3CCCC3)cc(C)c2c1 | 1.3% | -43.2% | -4.5%
Cc1cccc(CCN(CC(=O)NCc2ccc(F)cc2)C(=O)c2csnn2)c1 | -13.2% | -0.3% | nt
COc1cc(CC(=O)N(C)CC(=O)Nc2cc(C)ccc2C)cc(OC)c1OC | -1.4% | -4.2% | nt
O=C1CC(C(=O)Nc2ccccc2)S/C(=N\NC(=O)c2ccccc2Cl)N1 (stereo not given) | 5.01µM* | 3.16µM* | -3.3%
Cn1c(=O)c2c(O)c(C=Nc3ccc(F)cc3)c(=O)n(C)c2n(C)c1=O | -5.8% | 3.9% | nt
COc1cc(C(=O)Nc2nnc(C3=COCCO3)o2)cc(OC)c1OC | 2.82µM* | 2.51µM* | nt
COCC(=O)N1CCC2(CC1)CN(C(=O)Nc1ccccc1)C2 | 1.9% | 0.3% | -5.7%
CCCNC(=S)NNC(=O)c1cc(C2CC2)nc2ccccc12 | 10µM* | 11.2µM* | nt
COc1ccc(O)c(/C=N/n2c(-c3ccco3)csc2=Nc2cccnc2)c1 | -26.4% | -19.7% | -1.1%
Cc1ccc(S(=O)(=O)Nc2ccccc2C(=O)O)c(C)c1 | nt | nt | -2.9%
Cc1ccc2c(c1)cc1c(=O)n(CC(=O)N3CCCC3)nc(C)n12 | 6.9% | 2.4% | nt
CCCCOC(=O)Nc1ccccc1C(=O)OC | -3.2% | 2.4% | -3.2%
